# Laboratory results from PubChem BioAssay (NCATS).
# Records with an inconclusive call do not appear. Values without a mark were called inactive. Activity calls are given as the source filed them. Calls follow the shape of the dose curve; as a rule, active = well fitted inhibition curve with a large enough effect; inconclusive = small, poorly fitted or top-dose-only effect; inactive = flat fitted curve, though single readings scatter.
# Assay: qHTS for Inhibitors of Plasmodium falciparum (HB3) proliferation (AID 504318); also: nearly all actives have a fitted effect of over 60% in size;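 as to activity change, negative = inhibition: 0% = DMSO vehicle and -100% = artemisinin control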
# Conditions: P. falciparum HB3 in erythrocytes, SYBR Green DNA, 72 h; series mostly up to 7.21 µM; activity change, negative = inhibition: at the top concentration
# Source text: Plasmodium falciparum is a virulent malarial parasite that kills 1-2 million people worldwide each year. Malaria not only inflicts tremendous suffering and morbidity on the human population, but has dramatically influenced the course of civilization with profound sociological and economic implications (Shah, S. 2010). Transmitted by mosquitoes, the sporozoite form of the parasite enters the blood stream to infect hepatocytes, where they become merozoites that infect red blood cells (erythrocytes). Within erythrocytes, merozoites begin a […] cycle of growth and division, after which the parasite is released to infect new red blood cells. Gametocytes, which form within erythrocytes as well, circulate in the bloodstream and are ingested by the mosquito, thereby completing the life cycle (see CDC website). To profile malarial lines for differential chemical responses and to identify inhibitors of malarial growth, an assay that measures P. falciparum growth and replication within erythrocytes was employed. This assay uses a DNA binding fluorescent dye (SYBR Green) to detect parasite DNA following cell lysis. Because mature erythrocytes lack DNA, only Plasmodium-derived DNA is detected. The P. falciparum line cp250, derived from a malarial isolate from Cambodia, (Mu, J., et al. 2010) was added to the panel of lines, Dd2, HB3, 7G8 and GB4 in this study. Laboratory of Assay Development and Screening Technology [ADST] and NIH Chemical Genomics Center [NCGC] Boston University, Chemistry Department, Center for Chemical Methodology and Library Development [CMLD-BU] NIH National Institute of Allergy and Infectious Diseases [NIAID]
# ADST Assay Protocol Summary: The 1536-well SYBR Green viability assay was based on the method of Bennett et al (2004) and described previously in 1536-well format (Yuan J., et al. 2009). For screening 3 ul culture medium was dispensed into 1536 well black clear bottom plates (Aurora Biotechnologies) using a Multidrop Combi (Thermo Fisher Scientific Inc.), 23 nL compounds in DMSO were added by a pin transfer (Cleveland, P.H. and Koutz, P.J, 2005) using a pin tool-based delivery system (Kalypsys), and 5 ul of erythrocytes infected with P. falciparum one of five lines (cp250, Dd2, HB3, 7G8 or GB4, 0.3% parasitemia, 2.5% hematocrit final concentration) were added. The plates were incubated at 37C in a humidified incubator in 5% CO2 for 72 h, and 2 ul lysis buffer (20 mM Tris HCl, 10 mM EDTA, 0.16% saponin, 1.6% triton X, 10X SYBR Green I (supplied as 10,000X final concentration by Invitrogen) was added to each well. The plates were mixed for 25 sec with gentle shaking and incubated overnight at room temperature in the dark. The following morning, fluorescence intensity at 485(14) nm excitation and 535(25) nm emission wavelengths was measured on an EnVision (Perkin Elmer) plate reader. Plate reads were normalized relative to the control inhibitor (0.29 uM artemisinin) and vehicle (DMSO) wells present on each plate and then corrected by an algorithm using vehicle-only control plates at the beginning and end of the compound plate stack. References Shah, S. (2010). The Fever: how malaria has ruled humankind for 500,000 years. New York, Sarah Crichton Books. CDC web site, http://www.cdc.gov/malaria/about/biology/index.html Mu, J., Myers, R.A., Jiang, H., Liu, S., Ricklefs, S., Waisberg, M., Chotivanich, K., Wilairatana, P., Krudsood, S., White, N.J., et Plasmodium falciparum genome-wide scans for positive selection, recombination hot spots and resistance to antimalarial drugs Nature Genetics 2010, 42, pp 268-271 Bennett TN, Paguio, M., Gligorijevic, B., Seudieu, C., Kosar, A. D., Davidson, E., and Roepe, P. D. Novel, rapid, and inexpensive cell-based quantification of antimalarial drug efficacy Antimicrobial Agents Chemother. 2004, 48(5): pp 1807-10 Yuan J, Johnson RL, Huang RL, Wichterman J, Jiang HY, Hayton K, Fidock DA, Wellems TE, Inglese J, Austin CP, Su XZ. […]
# Potency is read from the fitted curve at half-maximal effect.
Structure (SMILES),"activity change, negative = inhibition",Potency
CCC(=O)OC1(C)C(=O)C=C2C=C(c3ccc(C#N)cc3)OC=C2C1=O (stereo not given),-3.72%,
CCOC(=O)NN=C1C[C@@H](O)[C@@H](O)[C@@H]2[C@H]3C(=O)N(C[C@@H]4CCCO4)C(=O)[C@@H]3CC[C@H]12,3.75%,
COC(=O)CC=C[C@@H](C)[C@H](NC(=O)OCC(Cl)(Cl)Cl)c1cccc(OC)c1,-11%,
C=CCN=C1NC(c2cccc(F)c2)C(C(=O)OC)=C(C)N1Cc1ccccc1 (stereo not given),2.51%,
COc1ccc(C=CN(CCc2ccc(OC)c(OC)c2)C(=O)c2ccccn2)cc1,-0.155%,
CCOC(=O)CCN1C(=O)[C@@H]2[C@H]3[C@H](O)[C@H](O)CC(=NOCC(C)C)[C@@H]3CC[C@H]2C1=O,3.44%,
C=CCN=C1NC(c2cccc(C(F)(F)F)c2)C(C(=O)OC)=C(C)N1Cc1ccccc1 (stereo not given),9.98%,
CC(CCC(=O)OC[C@H]1O[C@H](C#Cc2ccccc2)C=C[C@H]1Oc1ccc(C)cc1)=NOC[C@@H](O)COCc1ccco1,0.824%,
COC(=O)C1=C[C@@H]([C@@H](C)[C@H](OC)c2ccccc2Br)[C@@H]2OCCC[C@H]12,5.48%,
CC1(OC(=O)c2ccc(Cl)nc2)C(=O)Cc2cc(-c3ccsc3)ncc2C1=O (stereo not given),,inactive
COC(=O)CC=C[C@H](C)[C@@H](OCc1ccccc1Br)C(C)C,12.9%,
COC(=O)[C@H]1[C@@H](c2ccccc2)NC(=O)N(Cc2ccccc2)[C@@H]1C,3.88%,
COC(=O)C1=C(C(=O)OC)[C@@H]2Nc3ccccc3[C@@]23C[C@@H](C(=O)OC)N(C(=O)Nc2ccc(C(F)(F)F)cc2)C3=N1,-15.8%,
CC1=CC[C@@H](COc2ccccc2)O[C@@]2(C1)C(=O)Nc1cccc(Br)c12,-8.86%,
COC(=O)c1c(C(=O)OC)c2c3cc(OC)c(OC)cc3ccn2c1C(=O)OC,2.46%,
COc1ccccc1C=CC1=CC2(C)CC1(C)C(c1ccccc1OC)CC2=O (stereo not given),,1690 nM (active)
COC(=O)CC=C[C@@H](C)[C@@H](COc1ccccc1Br)OC,-0.27%,
C#CCCOC(=O)N1C2=NC(C(=O)OC)=C(C(=O)OC)[C@@H]3Nc4ccccc4[C@]23C[C@H]1C(=O)OC,,inactive
CCN1C(=O)[C@@H]2[C@H]3[C@H](O)[C@H](O)CC(=NOCC[C@@H]4C=C[C@H](OC(C)=O)[C@@H](COC(C)=O)O4)[C@@H]3CC[C@H]2C1=O,1.85%,
N#Cc1ccc2c(c1)C[C@]1(CCCCN3C(=O)c4ccccc4C3=O)Oc3cc(-c4ccccc4)oc(=O)c3[C@H]2O1,-5.27%,

Structure (SMILES),"activity change, negative = inhibition",Potency
COc1cc(C(NC(=O)C(F)(F)F)c2cc3ccccc3o2)cc(OC)c1OC (stereo not given),,inactive
COc1cc(O)c(C(=O)C=Cc2ccc3c(c2)OCO3)c(OC)c1,5.05%,
C[C@@H]1C=CCCO[C@]12C(=O)Nc1ccccc12,-4.44%,
C=CCC1(O)C=CCC2C3C4C(OC(C)(C)C)C2C1C34 (stereo not given),9.92%,
OC[C@@H](O)[C@@H](O)CCc1ccccc1,0.0662%,
COc1ccc2c(c1)[C@@]1(OCCC=C[C@@H]1C)C(=O)N2CC1CC1,-3.9%,
O=C1[C@H]2[C@@H]3[C@@H](O)[C@H](O)CC(=NOCc4ccccc4)[C@@H]3CC[C@H]2C(=O)N1Cc1ccc2c(c1)OCO2,-9.84%,
CC=COC(=O)N[C@@H](c1cccc(C)c1)[C@]1(C(=O)OCC)CCCC1=O,9.25%,
CCOC(=O)CN1C(=O)NC(c2cccc(F)c2)C(C(=O)OC)=C1C (stereo not given),-2.5%,
CC(=O)OC[C@H]1O[C@H](CC=NOC[C@@H](O)COCc2ccco2)C=C[C@H]1OC(C)=O,1.23%,
C=C(C#Cc1ccc(OC)cc1)CCN1C=C(C(=O)OCC)C(c2ccccc2)NC1=O (stereo not given),-3.96%,
COC(=O)CC=C[C@H](C)[C@@H](NC(=O)C(F)(F)F)c1ccccc1Br,0.0651%,
CC1(OC(=O)C2CCCC2)C(=O)C=C2C=C(c3ccc(C#N)cc3)OC=C2C1=O (stereo not given),-5.48%,
CC1=CC[C@@H](COc2ccccc2)O[C@@]2(C1)C(=O)Nc1ccccc12,-20.2%,
C=CCN1C(=O)CC[C@@]23C1=NC(C(=O)OC)=C(C(=O)OC)[C@@H]2N(CC=C)c1ccccc13,-3.89%,
C=CCN=C1N[C@@H](c2ccccc2)[C@H](C(=O)OC)[C@@H](C)N1CC,1.47%,
CC(C)OC(=O)[C@@H]1CC[C@H](C)[C@@H](CCC[C@@H]2CC=C[C@H](CC#N)O2)O1,2.27%,
COC(=O)CC=C[C@@H](C)[C@H](O)c1ccccc1Br,,1900 nM (active)
COc1ccc2c(c1)O[C@@H](c1cccc(C(F)(F)F)c1)[C@H](O)C2=O,,inactive
COC1=C[C@H](C(=O)NCc2ccc(Br)cc2)C(C)C(c2ccccc2)CC1=O (stereo not given in full),2.77%,
